Measurements from PubChem BioAssay (Tox21).
Inconclusive results are not listed. Entries that show only a call come without a potency. Calls of active or inactive are those of the source. Calls come from the whole dose curve.

experiment: qHTS assay to identify small molecule agonists of H2AX - cell viability counter screen (AID 1224847); settings: CHO-K1 viability, CellTiter-Glo luminescence, 3 h; series mostly up to 154 µM; note: nearly all actives have a fitted effect of over 30% in size; for activity change, negative = cytotoxicity: top concentration of the series differs between compounds
From the text: National Center for Advancing Translational Sciences [NCATS]
NIH Chemical Genomics Center [NCGC]
U.S. Environmental Protection Agency [EPA]
National Institutes of Environmental Health Sciences [NIEHS]
National Toxicology Program [NTP]
U.S. Food and Drug Administration [FDA]
HTRF phospho-H2AX (Ser139) assay (Cisbio Bioassays, US) enables the quantitative detection of the histone variant H2AX when phosphorylated on serine 139. When double-stranded DNA breaks, either by ionizing radiation or endogenous physiological processes, H2AX becomes phosphorylated at Ser139. This phospho-Ser139 serves as a sensitive biomarker for the detection of such breaks, localizing the site of DNA repair. So, HTRF phospho-H2AX Ser139 is a pertinent assay to study genome stability, the cell cycle, DNA repair, and it serves as a biomarker for cancer, and to understand aging. Wild type CHO-K1 cells were used to identify the inducers of Phospho-H2AX Ser 139 from the Tox21 compound collections. Also cytotoxicity of the Tox21 10K compound library against the CHO-K1 cell line was tested by measuring the cell viability using CellTiter-Glo assay (Promega, Madison, WI).
Tox21 Assay Protocol Summary:
The CHO-K1 cells suspended in culture medium containing 10% FBS were dispensed at 1000 cells/ 3 ul/well in 1536-well white wall/solid bottom plates (Greiner Bio-One North America, NC) using a Multidrop Combi (Thermo Fisher Scientific Inc., Waltham, MA). After the assay plates were incubated at 37C overnight, 23 nl of compounds at 15 concentrations (from 5-48 columns) or positive control (from 1 to 4 columns) were transferred to the assay plates using a Pintool station (Wako, San Diego, CA) into each well resulting in a final DMSO concentration of 0.76%. After 3hr incubation at 37C, 3 uL/well CellTiter-Glo luminescent cell viability reagent (Promega Corporation, Madison, WI) was added using a Flying Reagent Dispenser (FRD) (Aurora Discovery, CA). After incubation at room temperature for 30 min, the luminescence intensity was read using a ViewLux plate reader (PerkinElmer, Waltham, MA).
Potency is the fitted concentration of half-maximal effect.

Row | SMILES | Potency | activity change, negative = cytotoxicity
1 | CC(CN)CCCN (stereo not given) | 357 nM (active) | 
2 | CCN(CCO)CCCC(C)Nc1ccnc2cc(Cl)ccc12 (stereo not given) |  | 1.55% [at 14 µM] (inactive)
3 | CCN(CC)C(C)CN1c2ccccc2Sc2ccccc21 (stereo not given) | inactive | 
4 | C=C(C)C(=O)OCCN(C)C | inactive | 
5 | CCCCC(CC)(CO)CO | inactive | 
6 | CCCOc1ccc2nc(NC(=O)OC)[nH]c2c1 | inactive | 
7 | CC(=O)c1ccc2c(c1)[C@H](NC(=O)c1ccc(F)cc1)[C@@H](O)C(C)(C)O2 | inactive | 
8 | CCOc1cc(OCC)c(C(=O)CCC(=O)O)cc1OCC | inactive | 
9 | C1CCC2OC2C1 (stereo not given) | inactive | 
10 | CCCCCCOC(=O)CCC | inactive | 
11 | NC[C@H]1O[C@H](O[C@H]2[C@H](O)[C@@H](O[C@H]3O[C@H](CO)[C@@H](O)[C@H](N)[C@H]3O)[C@H](N)C[C@@H]2N)[C@H](O)[C@@H](O)[C@@H]1O |  | 4.56% [at 14 µM] (inactive)
12 | CCCCOC(=O)/C=C\C(=O)OCCCC | inactive | 
13 | OCCC1CCCCN1 (stereo not given) | inactive | 
14 | CC1(C)CCC(C)(C)c2cc(NC(=O)c3ccc(C(=O)O)cc3)ccc21 | inactive | 
15 | O=[N+]([O-])c1cccc(Cl)c1Cl | inactive | 
16 | CC(=O)O[C@H]1C[C@@H]2CC[C@@H]3[C@H](CC[C@@]4(C)[C@H]3C[C@H]([N+]3(C)CCCCC3)[C@@H]4OC(C)=O)[C@@]2(C)C[C@@H]1N1CCCCC1 | inactive | 
17 | Cn1c(N)nc2nc[nH]c2c1=O | inactive | 
18 | CC(C)c1ccccc1C(C)C | inactive | 
19 | CC(C)(C)C(=O)OCOP(=O)(COCCn1cnc2c(N)ncnc21)OCOC(=O)C(C)(C)C | inactive | 
20 | Oc1ccc(Sc2ccc(O)cc2)cc1 | inactive | 

Row | SMILES | Potency | activity change, negative = cytotoxicity
21 | O=C1[C@H](CC[C@H](O)c2ccc(F)cc2)[C@@H](c2ccc(O)cc2)N1c1ccc(F)cc1 | inactive | 
22 | O=C(NN1CCCC1)NS(=O)(=O)c1ccc(Cl)cc1 | inactive | 
23 | COC(=O)C(C)=O | inactive | 
24 | O=C(Cl)c1ccc([N+](=O)[O-])cc1 | inactive | 
25 | O=C(O)Cn1c(C(=O)Nc2nc(-c3ccccc3Cl)cs2)cc2ccccc21 | inactive | 
26 | O=C(/C=C/c1ccc(O)c(O)c1)O[C@@H]1C[C@](O)(C(=O)O)C[C@@H](O)[C@H]1O | inactive | 
27 | O=C(CCN1CCN2CCCC2C1)N1c2ccccc2Sc2ccc(Cl)cc21 (stereo not given) |  | -4.72% [at 31.6 µM] (inactive)
28 | O=C(CC(=O)c1ccccc1)c1ccccc1 | inactive | 
29 | CC(=O)/C=C/C1C(C)=CCCC1(C)C (stereo not given) | inactive | 
30 | O=S1(=O)N=C(O)c2ccccc21 | inactive | 
31 | Oc1ccc(C(O)CNCCCCCCNCC(O)c2ccc(O)c(O)c2)cc1O (stereo not given) | inactive | 
32 | CC1CCc2cc(F)cc3c(=O)c(C(=O)O)cn1c23 (stereo not given) | inactive | 
33 | COc1ccc2[nH]c(S(=O)Cc3ncc(C)c(OC)c3C)nc2n1 (stereo not given) | inactive | 
34 | CCN(CC)CCNC(C(=O)OCCC(C)C)c1ccccc1 (stereo not given) | inactive | 
35 | CN1CCN(C2=Nc3ccccc3Sc3ccc(Cl)cc32)CC1 | inactive | 
36 | C#CCOC(=O)[C@@H](C)Oc1ccc(Oc2ncc(Cl)cc2F)cc1 | inactive | 
37 | CC[C@H](C)[C@@H](C(=O)O)n1sc2ccccc2c1=O | inactive | 
38 | C=CC[N+]1([C@H]2C[C@H]3[C@@H]4CC[C@H]5C[C@H](OC(C)=O)[C@@H](N6CCCCC6)C[C@]5(C)[C@H]4CC[C@]3(C)[C@H]2OC(=O)CC)CCCCC1 | inactive | 
39 | O=C(Nc1ccccc1)OCC(CN1CCCCC1)OC(=O)Nc1ccccc1 (stereo not given) | inactive | 
40 | CC[C@H](C)[C@H](N)C(=O)O | inactive | 
